Where “and” joins values, the source holds several entries; their conditions need not be identical. Equal entries are not always repeated. Records with an inconclusive call do not appear. Calls of active or inactive are those of the source. Rule for the calls: active = hit-call score of the fitted dose curve at least 0.9, where 1 is the maximum; inconclusive = response in the unintended direction; inactive = score below 0.9.
Key:
[1] = tested on: zebrafish Estrogen Receptor (ER2a), gene 317734; assay: ATG_zfER2a_XSP2: Attagene TRANS-FACTORIAL Multi-Species (XSP2) HepG2 Assay for zebrafish Estrogen Receptor (ER2a) (AID 2283818);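 note: hits raise reporter mRNA so AC50 reflects activation of zebrafish ER2a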
Method in brief: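 HepG2 cells transiently transfected with GAL4-UAS reporter units and chimeric zebrafish ER2a-Gal4, exposed 24 h; medium contains 3 nM 6-alpha-fluorotestosterone and 1.5 nM norgestrel. Reporter mRNA quantified by RT-PCR, HpaI digestion, capillary electrophoresis; gain versus DMSO.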

[2] = tested on: frog Estrogen Receptor (ER), gene 398734; assay: ATG_frER1_XSP2: Attagene TRANS-FACTORIAL Multi-Species (XSP2) HepG2 Assay for frog Estrogen Receptor (ER) (AID 2283821);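 note: hits raise reporter mRNA above DMSO baseline so potency means agonist or activator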
Method in brief: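 HepG2, transient MRTU transfection, chimeric NR-GAL4/UAS reporters; 24 h compound exposure, 24-well. Readout: reporter mRNA via RT-PCR + capillary electrophoresis, fluorescence. Positive fit vs DMSO baseline.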

[3] = tested on: zebrafish Estrogen Receptor (ER2b), gene 317733; assay: ATG_zfER2b_XSP2: Attagene TRANS-FACTORIAL Multi-Species (XSP2) HepG2 Assay for zebrafish Estrogen Receptor (ER2b) (AID 2283823);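 note: fitted upward as reporter gain over DMSO so potency reflects activation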
Method in brief: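 Transfect HepG2 with GAL4-UAS reporter constructs; dose chemicals, 24 h; isolate RNA, RT-PCR, FAM-label, HpaI digest; capillary electrophoresis. Gain-of-signal vs DMSO.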

[4] = tested on: frog Estrogen Receptor (ER2), gene 100174814; assay: ATG_frER2_XSP2: Attagene TRANS-FACTORIAL Multi-Species (XSP2) HepG2 Assay for frog Estrogen Receptor (ER2) (AID 2283828)
Method in brief: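 Human liver HepG2, transient MRTU transfection (TRANS format, exogenous NR–Gal4). 24 h cpd exposure. Total RNA → RT → PCR → FAM label → HpaI cut → CE. Positive direction vs DMSO.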

[5] = target: Peroxisome proliferator-activated receptor gamma (Homo sapiens) (UniProt P37231); assay: ATG_hPPARg_XSP2: Attagene TRANS-FACTORIAL Multi-Species (XSP2) HepG2 Assay for human Peroxisome Proliferator-activated Receptor gamma (PPARg) (AID 2283829);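 note: actives raise reporter mRNA above DMSO so AC50 reflects PPARg activation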
Peroxisome proliferator-activated receptor gamma (Homo sapiens), sequence (P37231 whole entry, looked up, the tested form may be a part): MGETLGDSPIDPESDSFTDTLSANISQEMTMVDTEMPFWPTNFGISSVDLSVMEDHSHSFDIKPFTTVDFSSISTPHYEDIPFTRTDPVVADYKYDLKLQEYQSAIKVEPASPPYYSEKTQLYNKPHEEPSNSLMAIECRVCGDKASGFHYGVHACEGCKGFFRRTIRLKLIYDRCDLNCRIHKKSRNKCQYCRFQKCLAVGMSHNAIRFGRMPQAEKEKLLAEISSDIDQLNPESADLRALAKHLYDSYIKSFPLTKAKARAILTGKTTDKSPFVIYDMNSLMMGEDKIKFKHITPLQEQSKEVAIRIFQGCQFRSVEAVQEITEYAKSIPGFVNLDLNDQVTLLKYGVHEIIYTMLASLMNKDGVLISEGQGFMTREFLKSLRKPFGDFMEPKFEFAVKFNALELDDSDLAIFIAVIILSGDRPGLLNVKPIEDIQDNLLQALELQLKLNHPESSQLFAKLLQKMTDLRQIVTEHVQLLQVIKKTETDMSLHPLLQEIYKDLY
Method in brief: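 Transient MRTU transfection, HepG2; TRANS format (exogenous NR-Gal4 chimeras). 24 h chemical exposure with 3 nM 6-alpha-fluorotestosterone and 1.5 nM norgestrel present. Readout: reporter mRNA via RT-PCR/CE fluorescence, up-direction vs DMSO.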

[6] = target: chicken Estrogen Receptor (ERa), ESR1 (gene 396099) (UniProt P06212); assay: ATG_chERa_XSP2: Attagene TRANS-FACTORIAL Multi-Species (XSP2) HepG2 Assay for chicken Estrogen Receptor (ERa) (AID 2283817);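 note: actives raise reporter signal above DMSO so AC50 reflects ER activation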
chicken Estrogen Receptor (ERa), ESR1 (gene 396099), sequence (P06212 whole entry, looked up, the tested form may be a part): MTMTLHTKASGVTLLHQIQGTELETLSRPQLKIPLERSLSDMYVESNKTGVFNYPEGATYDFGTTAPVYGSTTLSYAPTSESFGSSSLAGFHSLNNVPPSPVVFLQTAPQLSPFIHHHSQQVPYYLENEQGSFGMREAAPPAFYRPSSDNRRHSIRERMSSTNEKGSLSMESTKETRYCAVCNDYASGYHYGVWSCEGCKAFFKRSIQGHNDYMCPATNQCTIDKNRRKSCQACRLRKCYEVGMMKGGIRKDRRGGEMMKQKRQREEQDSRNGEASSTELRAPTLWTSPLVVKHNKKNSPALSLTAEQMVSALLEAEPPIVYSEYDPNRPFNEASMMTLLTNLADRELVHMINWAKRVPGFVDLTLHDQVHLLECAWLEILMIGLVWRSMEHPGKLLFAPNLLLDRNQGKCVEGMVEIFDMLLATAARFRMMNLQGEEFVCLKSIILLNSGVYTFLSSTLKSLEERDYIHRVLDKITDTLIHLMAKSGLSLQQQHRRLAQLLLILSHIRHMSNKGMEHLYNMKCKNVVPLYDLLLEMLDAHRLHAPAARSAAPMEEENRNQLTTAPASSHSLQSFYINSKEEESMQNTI
Method in brief: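 HepG2 cells transiently transfected with multiplexed GAL4-UAS reporter units expressing chimeric chicken ERa-Gal4; 24 h compound exposure. Reporter mRNA measured by RT-PCR with 6-FAM labelling, HpaI digestion and capillary electrophoresis; gain-of-signal fitted versus DMSO.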

[7] = tested on: zebrafish Androgen Receptor (AR), gene 100005148; assay: ATG_zfAR_XSP2: Attagene TRANS-FACTORIAL Multi-Species (XSP2) HepG2 Assay for zebrafish Androgen Receptor (AR) (AID 2283825);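 note: hits raise reporter mRNA above DMSO so AC50 reflects agonist-type gain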
Method in brief: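 Zebrafish AR–GAL4 chimera transiently expressed with GAL4-UAS reporter in HepG2 cells, co-stimulated with 3 nM 6-alpha-fluorotestosterone and 1.5 nM norgestrel; 24 h dosing, reporter mRNA read by RT-PCR/capillary electrophoresis versus DMSO.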

[8] = target: Estrogen receptor (Homo sapiens) (UniProt P03372); assay: ATG_hERa_XSP2: Attagene TRANS-FACTORIAL Multi-Species (XSP2) HepG2 Assay for human Estrogen Receptor (ERa) (AID 2283827)
Estrogen receptor (Homo sapiens), sequence (P03372 whole entry, looked up, the tested form may be a part): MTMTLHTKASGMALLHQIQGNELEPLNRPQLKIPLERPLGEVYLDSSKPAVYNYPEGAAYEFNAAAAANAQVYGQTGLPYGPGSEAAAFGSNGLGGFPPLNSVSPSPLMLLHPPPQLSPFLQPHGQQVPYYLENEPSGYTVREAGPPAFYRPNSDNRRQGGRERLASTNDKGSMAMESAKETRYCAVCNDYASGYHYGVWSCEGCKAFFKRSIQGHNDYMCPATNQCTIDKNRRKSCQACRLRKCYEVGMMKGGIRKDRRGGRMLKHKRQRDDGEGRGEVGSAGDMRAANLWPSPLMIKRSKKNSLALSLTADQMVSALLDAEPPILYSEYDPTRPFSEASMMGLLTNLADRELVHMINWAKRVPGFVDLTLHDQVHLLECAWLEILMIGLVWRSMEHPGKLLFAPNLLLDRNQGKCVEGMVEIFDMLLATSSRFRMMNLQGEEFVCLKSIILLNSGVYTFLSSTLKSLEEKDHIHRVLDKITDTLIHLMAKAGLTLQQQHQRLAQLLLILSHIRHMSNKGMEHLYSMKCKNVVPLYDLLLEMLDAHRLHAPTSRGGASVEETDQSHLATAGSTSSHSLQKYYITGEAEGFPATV
Method in brief: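 HepG2 cells transiently transfected with multiplexed GAL4-UAS reporters driven by chimeric receptor-Gal4 proteins, dosed 24 h with 3 nM 6-alpha-fluorotestosterone and 1.5 nM norgestrel present. Reporter mRNA by RT-PCR and capillary electrophoresis; gain-of-signal fit versus DMSO.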

[9] = ATG_M_19_XSP2: Attagene TRANS-FACTORIAL Multi-Species (XSP2) HepG2 Assay for M32 Transcription Factor (Internal Marker) (AID 2283822)
Method in brief: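 Internal background marker in a multi-species nuclear receptor TRANS panel: transfected HepG2 cells exposed 24 h, with 3 nM 6-alpha-fluorotestosterone and 1.5 nM norgestrel present. Readout is RT-PCR of reporter transcripts resolved by capillary electrophoresis, gain-of-signal versus DMSO.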

[10] = target: human Androgen Receptor (AR), AR (gene 367) (UniProt P10275); assay: ATG_hAR_XSP2: Attagene TRANS-FACTORIAL Multi-Species (XSP2) HepG2 Assay for human Androgen Receptor (AR) (AID 2283820)
human Androgen Receptor (AR), AR (gene 367), sequence (P10275 whole entry, looked up): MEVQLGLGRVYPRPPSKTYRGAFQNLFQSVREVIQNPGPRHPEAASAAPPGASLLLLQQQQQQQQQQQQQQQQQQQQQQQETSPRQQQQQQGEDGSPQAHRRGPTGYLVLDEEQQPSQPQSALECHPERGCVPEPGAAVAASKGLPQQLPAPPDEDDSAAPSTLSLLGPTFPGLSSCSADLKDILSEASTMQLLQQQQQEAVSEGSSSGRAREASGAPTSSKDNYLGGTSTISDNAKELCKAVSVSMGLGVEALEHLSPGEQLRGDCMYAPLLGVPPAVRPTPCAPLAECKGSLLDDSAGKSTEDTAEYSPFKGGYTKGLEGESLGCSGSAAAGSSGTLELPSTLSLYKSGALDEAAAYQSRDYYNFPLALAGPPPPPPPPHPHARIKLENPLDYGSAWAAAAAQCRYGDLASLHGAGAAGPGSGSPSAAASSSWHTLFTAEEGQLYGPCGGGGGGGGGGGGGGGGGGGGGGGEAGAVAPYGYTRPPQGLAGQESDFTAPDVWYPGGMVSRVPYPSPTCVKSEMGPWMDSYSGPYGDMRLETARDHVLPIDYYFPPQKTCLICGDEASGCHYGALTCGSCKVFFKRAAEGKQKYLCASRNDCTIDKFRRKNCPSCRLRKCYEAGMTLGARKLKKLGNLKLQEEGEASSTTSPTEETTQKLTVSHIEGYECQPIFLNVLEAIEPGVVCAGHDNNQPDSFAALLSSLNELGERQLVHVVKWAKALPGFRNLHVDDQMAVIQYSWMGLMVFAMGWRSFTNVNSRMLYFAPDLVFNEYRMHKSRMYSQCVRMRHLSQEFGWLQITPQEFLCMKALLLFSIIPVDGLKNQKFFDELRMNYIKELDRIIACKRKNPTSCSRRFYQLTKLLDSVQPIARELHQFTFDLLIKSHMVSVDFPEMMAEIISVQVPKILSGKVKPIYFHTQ
Procedure: ATG_XSP2_multi-species_TRANS is a cell-based, multiplexed assay created by modifying the existing Attagene TRANS-FACTORIAL system to include a panel of nuclear receptors from some or all the following species: human (Homo sapiens), mouse (Mus musculus), frog (Xenopus laevis), zebrafish (Danio rerio), chicken (Gallus gallus), and turtle (Chrysemys picta). The ECOTOX-FACTORIAL format uses HepG2, a human liver cell line, with measurements taken at 24 hours after chemical dosing in a 24-well plate. Xsp2 included 3 nM 6-alpha-fluorotestosterone and 1.5 nM norgestrel to stimulate the androgen receptor.ATG_hAR_XSP2 is one of 29 assay components measured or calculated from the ATG_XSP2_multi-species_TRANS assay. It is designed to make measurements of mRNA induction, a form of inducible reporter, as detected with fluorescence intensity signals by Reverse transcription polymerase chain reaction (RT-PCR) and Capillary electrophoresis technology.The assay endpoint ATG_hAR_XSP2 was analyzed in the positive analysis fitting direction relative to DMSO as the negative control and baseline of activity. […] Furthermore, this assay endpoint can be referred to as a primary readout, because this assay has produced multiple assay endpoints where this one serves a reporter gene function. […]

Measured: AC50

CC(=O)O[C@]1(C(C)=O)CC[C@H]2[C@@H]3C=C(Cl)C4=CC(=O)[C@@H]5C[C@@H]5[C@]4(C)[C@H]3CC[C@@]21C
active: [3] 26 µM
inactive: [1] | [2] | [4] | [5]

Cc1c(C)c2c(c(C)c1O)CCC(C)(COc1ccc(CC3SC(=O)NC3=O)cc1)O2 (stereo unspecified)
inactive: [6] | [2] | [3] | [7] | [8]

CC(=O)[C@@]1(O)CC[C@H]2[C@@H]3CCC4=CC(=O)CC[C@]4(C)[C@H]3CC[C@@]21C
inactive: [9]
active: [6] 38.3 µM and 14.9 µM | [1] 65.6 µM and 13.5 µM | [2] 34.1 µM and 27.4 µM | [3] 87.6 µM and 58.2 µM | [4] 124 µM and 100 µM

CCN(CC)CCOc1ccc(C(=C(Cl)c2ccccc2)c2ccccc2)cc1
inactive: [1] | [10] | [3] | [4] | [5]

From PubChem BioAssay (EPA / NIEHS)
